# About 79,000 compounds went through this panel and 15% of them were active in at least one assay; those are over-represented in the sample as a whole. Unmarked numbers belong to inactive results. Active and inactive are the calls of the source. Cut-off read from the data, not from the text of the source: active = growth inhibition above about 70%; inactive = the rest. Where a SMILES comes first, the peptide text is derived from it. The star is where a group is joined. Cbz = O=C(OCc1ccccc1)*; Bn = c1ccc(C*)cc1
# Legend:
# [1] = NCI Yeast Anticancer Drug Screen. Data for the rad50 strain (AID 155);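 note: 0% = growth of vehicle-only cultures of the same strain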; conditions: S. cerevisiae rad50 strain growth inhibition; at 50.0 µM; active compounds read high
# Summary of the method: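 DNA repair mutant yeast, compound exposure, growth read-out; inhibition is taken relative to vehicle.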
# [2] = NCI Yeast Anticancer Drug Screen. Data for the mec2-1 strain (AID 157); conditions: S. cerevisiae mec2-1 strain, at 50.0 µM, active compounds read high
# Summary of the method: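 Yeast mec2-1 mutant treated with compound. Readout: growth inhibition vs vehicle controls.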
# [3] = NCI Yeast Anticancer Drug Screen. Data for the sgs1 mgt1 strain (AID 161);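 note: 0% = growth of cultures given vehicle only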; conditions: S. cerevisiae sgs1 mgt1 strain, at 50.0 µM, active compounds read high
# Summary of the method: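 Mutant yeast exposed to compound; growth scored against vehicle-only wells.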
# [4] = NCI Yeast Anticancer Drug Screen. Data for the cln2 rad14 strain (AID 165);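 note: 0% = growth equal to vehicle treated cultures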; conditions: S. cerevisiae cln2 rad14 strain, at 50.0 µM, active compounds read high
# Summary of the method: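 cln2 rad14 yeast strain; compound exposure; growth inhibition read vs vehicle controls.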
# [5] = NCI Yeast Anticancer Drug Screen. Data for the bub3 strain (AID 167); conditions: S. cerevisiae bub3 mutant strain, at 50.0 µM, active compounds read high
# Summary of the method: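 In this screen, a yeast mutant lacking normal mitotic checkpoint function is challenged with compound. Relative growth versus vehicle gives the inhibition value.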
# [6] = NCI Yeast Anticancer Drug Screen. Data for the mlh1 rad18 strain (AID 175); conditions: S. cerevisiae mlh1 rad18 strain growth inhibition; at 50.0 µM; active compounds read high
# Summary of the method: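 Yeast w/ defined DNA-repair lesions; compound exposure; growth vs vehicle controls → % inhibition.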
SMILES,growth inhibition [1],growth inhibition [2],growth inhibition [3],growth inhibition [4],growth inhibition [5],growth inhibition [6]
C/C(=N/N)c1sc(-c2nc(C)c(/C(C)=N\N)s2)nc1C,32.9%,-31.1%,-26.9%,-16%,-18.1%,-11.3%
N#Cc1cc(-c2ccccc2)c[nH]c1=O,-8.55%,-1.45%,-4.6%,-36.9%,-1.25%,-1.55%
CC(C)C(NC(=O)C(CSCc1ccccc1)NC(=O)OCc1ccccc1)C(=O)O (centres undefined) (Cbz-Cys(Bn)-Val-OH; configuration not given here),24.1%,-2.4%,13.4%,28.1%,-2.1%,21.1%
C[N+](C)([O-])CCCNc1ccnc2cccc([N+](=O)[O-])c12,24.1%,6.6%,28.9%,8.4%,9.95%,-21.4%
Cc1cc(S(=O)(=O)O)ccc1Cl,-27.3%,-8.2%,-19.3%,-38.9%,-0.25%,-31.8%
O=[N+]([O-])c1nccn1CCC[n+]1cccc2ccccc21,-38.6%,-17.2%,-14.2%,-14.9%,-19.9%,-13.4%
COc1ccc(Cc2ccc3[nH]c(=O)cc(C)c3c2)cc1S(=O)(=O)O,33.8%,-17.6%,-15.5%,41.7%,-17.7%,8.95%
c1ccc(-c2ccccc2-c2ccccc2-c2ccccc2)cc1,-58.8%,-5.6%,-5.9%,-39.5%,21.5%,-12.3%
CC1(C)CC(O)(Cc2ccccc2)C(O)c2ccccc21 (centres undefined),45.5%,32.1%,31.6%,54.5%,26.1%,74.2% (active)
CCOc1cc([N+](=O)[O-])c(OCC)cc1Cl,-24.6%,-53.5%,-19.9%,11%,-17.6%,-29.6%
CCOC(=O)C1=C(Nc2ccc(Cl)c(Cl)c2)OC/C1=N\NC(=O)Cc1ccccc1,-49.8%,-22%,-4.05%,-12%,-11.7%,-35.4%
CC(=O)Nc1cc2c(cc1Cl)-c1cc(Cl)c(Cl)cc1C2=O,-18.1%,-2.55%,-9.85%,-25.1%,-20.7%,-17.5%
O=c1oc2c(CN3CCOCC3)c(O)ccc2c2c1CCCC2,24.8%,21.5%,22.8%,29.9%,43.6%,31.9%
CCOC(=O)CC(C(=O)OCC)C(C(=O)OCC)C(=O)OCC (centres undefined),41.9%,-4.1%,19.6%,3.4%,29.8%,13.6%
C=CCCCCCCCCC(=O)NCc1nc2ccccc2[nH]1,20.6%,21.6%,25.9%,1.15%,5.9%,69.1%
COc1ccc2c(c1OC)C1NCCc3cc4c(cc3C1(OC)C2=O)OCO4 (centres undefined),21.9%,2.35%,0.85%,0.5%,2%,8.55%
O=C1CC(C2(O)C(=O)Nc3ccc([N+](=O)[O-])cc32)c2ccccc21 (centres undefined),-22%,-19.1%,-9.65%,-5.4%,11.2%,-39.4%
CC(=O)OC1CC2CCCCC2CC1[N+](C)(C)C (centres undefined),2.25%,7.3%,13.8%,-1.15%,3.3%,-35.8%
CSC(=N/N=C(\C)c1ccccn1)SC,0.45%,6%,5.3%,-46.2%,-11.7%,5.85%
O=C(O)C1CC2(CCC1c1ccccc1)SCCS2 (centres undefined),6.7%,1.15%,12.1%,13.6%,6.5%,-9.85%

SMILES,growth inhibition [1],growth inhibition [2],growth inhibition [3],growth inhibition [4],growth inhibition [5],growth inhibition [6]
CCOC(=O)CCC(NC(=O)c1ccc(Nc2nc3cc(C(F)(F)F)ccc3nc2-c2ccccc2)cc1)C(=O)OCC (centres undefined),12.9%,2.7%,12.1%,3.9%,-5.35%,-37.1%
CCCCCC1OCC(C)(C)C(C(C)C)O1 (centres undefined),-0.2%,-23.9%,-12.7%,0.95%,-13.6%,8.55%
Cc1cc(C)c(C)c(Br)c1,5%,4.6%,-0.55%,-33.1%,2.4%,4.9%
COC(=O)c1ccc(C(=O)OC)nc1,-7.45%,-2.1%,-0.2%,-36.6%,-25.6%,-3.55%
O=C(O)CC1CCC(CC(=O)O)CC1 (centres undefined),-9.5%,-8.65%,-5.25%,-40.9%,-12.7%,-1.65%
Cc1ccc(S(=O)(=O)N/N=C2\C3CC4CC(C3)C2C4)cc1 (centres undefined),-21%,-24.1%,-12.9%,-6.5%,-6.25%,-15.2%
CCOC(=O)CC1(C)OCCO1,31.9%,11.4%,8.95%,21.8%,21.3%,28%
COC(=O)C(CC(=O)Nc1ccc(C)cc1)C(=O)C(=O)Nc1c(C(C)C)cccc1C(C)C (centres undefined),-43.4%,-17.8%,-7.5%,6.1%,-9.9%,-25.2%
COc1cc(Br)c(C=Nc2cccc3ccc(OS(=O)(=O)c4ccc([N+](=O)[O-])cc4)cc23)cc1OC,7.6%,-16.6%,0.65%,4.3%,5.5%,15.6%
Cc1cccc2c1C(=O)OC2(c1cccc2ccccc12)c1cccc2ccccc12,-16.4%,3.9%,4.5%,-15.7%,0%,1.6%
O=C(n1[nH]c(=O)n(-c2ccc([N+](=O)[O-])cc2)c1=O)C(Cl)(Cl)Cl,7.9%,-15.3%,22.5%,7.6%,12.7%,-28.9%
CC1(c2ccc(-c3ccccc3)cc2)NC(=O)NC1=O (centres undefined),3.55%,10.3%,14.9%,-22.5%,-4.85%,-2.3%
CC1=NN(c2nc(N)nc(CN3CCOCC3)n2)C(C)(C)C1,30.1%,3.5%,17.4%,20.6%,5.75%,-2.05%
CCCc1c(O)ccc(C)c1C,14.6%,2.5%,1.1%,-36.2%,-7.35%,32.4%
Cn1c(=N)n(CC(=O)NC23CC4CC(CC(C4)C2)C3)c2ccccc21,11.8%,-15.4%,-26.9%,2.75%,2.2%,-11.6%
C/C(CC(=O)Nc1ccc(C)cc1)=N\NC(N)=S,-13.5%,-7.7%,3.45%,8.3%,-1%,-19.6%
CC(C(=O)O)[C@H]1CC[C@H]2[C@@H]3CCC4=CC(=O)CC[C@]4(C)[C@H]3CC[C@]12C (some centres undefined),-3.5%,-5.7%,7.15%,-46.9%,2.5%,-10.2%
Cc1cc(Cl)ccc1NC(=O)C(=O)Cc1nc2ccc(C(=O)c3ccccc3)cc2[nH]c1=O,5.15%,-4.75%,-4.85%,22.9%,26.4%,7.15%
NOCc1cc(Cl)sc1Cl,24.9%,-2.9%,6.1%,60%,-23.9%,11.3%

# Source: PubChem BioAssay (NCI)
